# ± gives the standard deviation of the averaged measurements. Over roughly 2,900 compounds, “NF-kB SEAP reporter activity, fold change vs agonist alone” has its median near 0.99; the highest 2% begin near 2.6. The sample holds the highest values, similar compounds and a random draw of the others, so the mix is not that of the screen.
# What was measured:
# RAW-Dual [1] = assay: NF-kB SEAP reporter activity, fold change vs agonist alone; higher = enhanced NF-kB activity; details: library stock concentration (final ~1000-fold dilution): 10 mM
# In short: (§1)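 RAW-Dual macrophages were seeded in DMEM at 50,000 cells/well in 384-well plates, given 50 nL of library stock by pin tool, and given a PRR agonist 1 h later. Plates were held at 37 °C, 5% CO2 for 20 hours, after which supernatant was read for IRF by QuantiLuc luminescence and for NF-κB by QuantiBlue absorbance at 620 nm. Reporter activity is expressed as fold change over wells that received agonist alone. A well was called cytotoxic when IncuCyte confluency fell below 70% of agonist controls in both mask sets.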
# RAW-Dual [2] = assay: NF-kB SEAP reporter activity, fold change vs agonist alone; cytotoxicity flag (confluency mask): cytotoxic (confluency <70% of control); higher = enhanced NF-kB activity
# In short: as §1
# RAW-Dual [3] = assay: NF-kB SEAP reporter activity, fold change vs agonist alone; cytotoxicity flag (confluency mask): not cytotoxic; higher = enhanced NF-kB activity
# In short: as §1
# [4] = cytotoxicity flag (confluency mask): cytotoxic (confluency <70% of control), agonist: Imiquimod (TLR7) […]
# [5] = cytotoxicity flag (confluency mask): cytotoxic (confluency <70% of control), agonist: MPLA (TLR4) […]
# [6] = agonist: ODN 1826 (TLR9) 0.5 ug/mL
# [7] = agonist: Pam2CSK4 (TLR2/6) 0.1 ug/mL
# [8] = agonist: Pam3CSK4 (TLR2/1) 0.1 ug/mL
# [9] = cytotoxicity flag (confluency mask): not cytotoxic, agonist: Imiquimod (TLR7) […]
# [10] = cytotoxicity flag (confluency mask): not cytotoxic, agonist: MPLA (TLR4) […]
smiles,measurement,setting,value
CC1(C)CCC2(NC(=O)C(C)(F)F)CCC3(C)C(C(=O)C=C4C5(C)C=C(C#N)C(=O)C(C)(C)C5CCC43C)C2C1 (stereo not drawn),NF-kB SEAP reporter activity,RAW-Dual [1]; [4],0.14 ± 0.006
same,NF-kB SEAP reporter activity,RAW-Dual [1]; [5],0.254 ± 0.0072
CC1(C)CCC2(NC(=O)C(C)(F)F)CCC3(C)C(C(=O)C=C4C5(C)C=C(C#N)C(=O)C(C)(C)C5CCC43C)C2C1 (stereo not drawn) (library stock concentration (final ~1000-fold dilution): 10 mM),NF-kB SEAP reporter activity,RAW-Dual [2]; agonist: LPS (TLR4) 0.1 ug/mL,0.358 ± 0.053
same,NF-kB SEAP reporter activity,RAW-Dual [2]; [6],0.173 ± 0.0087
same,NF-kB SEAP reporter activity,RAW-Dual [2]; [7],0.0759 ± 0.018
same,NF-kB SEAP reporter activity,RAW-Dual [2]; [8],0.163 ± 0.0017
C=CC(C)(/C=C/c1ccc(O)cc1)CCC=C(C)C (stereo not drawn) (library stock concentration (final ~1000-fold dilution): 10 mM),NF-kB SEAP reporter activity,RAW-Dual [3]; agonist: LPS (TLR4) 0.1 ug/mL,0.878
same,NF-kB SEAP reporter activity,RAW-Dual [3]; [6],1.02
same,NF-kB SEAP reporter activity,RAW-Dual [3]; [7],0.934
same,NF-kB SEAP reporter activity,RAW-Dual [3]; [8],1.16
C=CC(C)(/C=C/c1ccc(O)cc1)CCC=C(C)C (stereo not drawn),NF-kB SEAP reporter activity,RAW-Dual [1]; [9],1.1
same,NF-kB SEAP reporter activity,RAW-Dual [1]; [10],1.12
C=CCNC1=C2CC(C)CC(OC)C(O)C(C)/C=C(\C)C(OC(N)=O)C(OC)/C=C\C=C(/C)C(=O)NC(=CC1=O)C2=O (stereo not drawn) (library stock concentration (final ~1000-fold dilution): 10 mM),NF-kB SEAP reporter activity,RAW-Dual [2]; agonist: LPS (TLR4) 0.1 ug/mL,0.289
same,NF-kB SEAP reporter activity,RAW-Dual [2]; [6],0.221
same,NF-kB SEAP reporter activity,RAW-Dual [2]; [7],0.0862
same,NF-kB SEAP reporter activity,RAW-Dual [2]; [8],0.182
C=CCNC1=C2CC(C)CC(OC)C(O)C(C)/C=C(\C)C(OC(N)=O)C(OC)/C=C\C=C(/C)C(=O)NC(=CC1=O)C2=O (stereo not drawn),NF-kB SEAP reporter activity,RAW-Dual [1]; [4],0.313
same,NF-kB SEAP reporter activity,RAW-Dual [1]; [5],0.516
CN1CCN(c2nc(C3=C(c4c[nH]c5ccccc45)C(=O)NC3=O)c3ccccc3n2)CC1 (library stock concentration (final ~1000-fold dilution): 10 mM),NF-kB SEAP reporter activity,RAW-Dual [2]; agonist: LPS (TLR4) 0.1 ug/mL,2.03
same,NF-kB SEAP reporter activity,RAW-Dual [2]; [6],1.29
same,NF-kB SEAP reporter activity,RAW-Dual [2]; [7],1.84
same,NF-kB SEAP reporter activity,RAW-Dual [2]; [8],3.14
CN(C)CCCn1cc(C2=C(c3c[nH]c4ccccc34)C(=O)NC2=O)c2ccccc21 (library stock concentration (final ~1000-fold dilution): 10 mM),NF-kB SEAP reporter activity,RAW-Dual [2]; agonist: LPS (TLR4) 0.1 ug/mL,0.346
same,NF-kB SEAP reporter activity,RAW-Dual [2]; [6],0.491
same,NF-kB SEAP reporter activity,RAW-Dual [2]; [7],0.833
same,NF-kB SEAP reporter activity,RAW-Dual [2]; [8],0.564
COc1ccc2c(c1)c(C1=C(c3c[nH]c4ccccc34)C(=O)NC1=O)cn2CCCN(C)C,NF-kB SEAP reporter activity,RAW-Dual [1]; [4],2.44
same,NF-kB SEAP reporter activity,RAW-Dual [1]; [5],1.71
CN(C)CCCn1cc(C2=C(c3c[nH]c4ccccc34)C(=O)NC2=O)c2ccccc21,NF-kB SEAP reporter activity,RAW-Dual [1]; [4],1.13
same,NF-kB SEAP reporter activity,RAW-Dual [1]; [5],1.59
CN1CCN(c2nc(C3=C(c4c[nH]c5ccccc45)C(=O)NC3=O)c3ccccc3n2)CC1,NF-kB SEAP reporter activity,RAW-Dual [1]; [4],2.99
same,NF-kB SEAP reporter activity,RAW-Dual [1]; [5],2.19
COc1ccc2c(c1)c(C1=C(c3c[nH]c4ccccc34)C(=O)NC1=O)cn2CCCN(C)C (library stock concentration (final ~1000-fold dilution): 10 mM),NF-kB SEAP reporter activity,RAW-Dual [2]; agonist: LPS (TLR4) 0.1 ug/mL,1.23
same,NF-kB SEAP reporter activity,RAW-Dual [2]; [6],0.346
same,NF-kB SEAP reporter activity,RAW-Dual [2]; [7],1.25
same,NF-kB SEAP reporter activity,RAW-Dual [2]; [8],1.82
Cc1ncc(NC(=O)c2cccc(C(F)(F)F)c2)cc1-c1cnc(OC2CCOCC2)c(N2CCOCC2)c1 (library stock concentration (final ~1000-fold dilution): 10 mM),NF-kB SEAP reporter activity,RAW-Dual [3]; agonist: LPS (TLR4) 0.1 ug/mL,1.31
same,NF-kB SEAP reporter activity,RAW-Dual [3]; [6],0.938
same,NF-kB SEAP reporter activity,RAW-Dual [3]; [7],0.495
same,NF-kB SEAP reporter activity,RAW-Dual [3]; [8],0.711
Cc1ncc(NC(=O)c2cccc(C(F)(F)F)c2)cc1-c1cnc(OC2CCOCC2)c(N2CCOCC2)c1,NF-kB SEAP reporter activity,RAW-Dual [1]; [9],0.898
same,NF-kB SEAP reporter activity,RAW-Dual [1]; [10],1.04
Cc1cc(C)c2c(c1)C(N(Cc1cc(C(F)(F)F)cc(C(F)(F)F)c1)c1nnn(C)n1)CCCN2CC1CCC(C(=O)O)CC1 (stereo not drawn) (library stock concentration (final ~1000-fold dilution): 10 mM),NF-kB SEAP reporter activity,RAW-Dual [3]; agonist: LPS (TLR4) 0.1 ug/mL,0.632
same,NF-kB SEAP reporter activity,RAW-Dual [3]; [6],0.635
same,NF-kB SEAP reporter activity,RAW-Dual [3]; [7],0.484
same,NF-kB SEAP reporter activity,RAW-Dual [3]; [8],0.444
Cc1cc(C)c2c(c1)C(N(Cc1cc(C(F)(F)F)cc(C(F)(F)F)c1)c1nnn(C)n1)CCCN2CC1CCC(C(=O)O)CC1 (stereo not drawn),NF-kB SEAP reporter activity,RAW-Dual [1]; [9],0.911
same,NF-kB SEAP reporter activity,RAW-Dual [1]; [10],1.14
